In ChEMBL document CHEMBL3988442, “University of Dundee, Small-Polar-MMV Screening Library” (2021):
For some assays here: Results with a measured potency or affinity are listed apart.

What was measured:
Parameters in all cases: scale not given: direction of the effect not stated beside the values
[1] = target: Protein translocase subunit SecA (Escherichia coli (strain K12)) (UniProt P10408); assay: Assay to Identify E. coli SecA ATPase Inhibitors; format: functional; conditions: 30 µM
[2] = target: T1, Ubiquitin-activating enzyme e1, putative (Leishmania donovani (strain BPK282A1)) (UniProt E9BSI1); assay: Leishmania donovani Ubiquitin Activating Enzyme (LdE1); format: functional; conditions: 30 µM
T1 sequence (whole entry): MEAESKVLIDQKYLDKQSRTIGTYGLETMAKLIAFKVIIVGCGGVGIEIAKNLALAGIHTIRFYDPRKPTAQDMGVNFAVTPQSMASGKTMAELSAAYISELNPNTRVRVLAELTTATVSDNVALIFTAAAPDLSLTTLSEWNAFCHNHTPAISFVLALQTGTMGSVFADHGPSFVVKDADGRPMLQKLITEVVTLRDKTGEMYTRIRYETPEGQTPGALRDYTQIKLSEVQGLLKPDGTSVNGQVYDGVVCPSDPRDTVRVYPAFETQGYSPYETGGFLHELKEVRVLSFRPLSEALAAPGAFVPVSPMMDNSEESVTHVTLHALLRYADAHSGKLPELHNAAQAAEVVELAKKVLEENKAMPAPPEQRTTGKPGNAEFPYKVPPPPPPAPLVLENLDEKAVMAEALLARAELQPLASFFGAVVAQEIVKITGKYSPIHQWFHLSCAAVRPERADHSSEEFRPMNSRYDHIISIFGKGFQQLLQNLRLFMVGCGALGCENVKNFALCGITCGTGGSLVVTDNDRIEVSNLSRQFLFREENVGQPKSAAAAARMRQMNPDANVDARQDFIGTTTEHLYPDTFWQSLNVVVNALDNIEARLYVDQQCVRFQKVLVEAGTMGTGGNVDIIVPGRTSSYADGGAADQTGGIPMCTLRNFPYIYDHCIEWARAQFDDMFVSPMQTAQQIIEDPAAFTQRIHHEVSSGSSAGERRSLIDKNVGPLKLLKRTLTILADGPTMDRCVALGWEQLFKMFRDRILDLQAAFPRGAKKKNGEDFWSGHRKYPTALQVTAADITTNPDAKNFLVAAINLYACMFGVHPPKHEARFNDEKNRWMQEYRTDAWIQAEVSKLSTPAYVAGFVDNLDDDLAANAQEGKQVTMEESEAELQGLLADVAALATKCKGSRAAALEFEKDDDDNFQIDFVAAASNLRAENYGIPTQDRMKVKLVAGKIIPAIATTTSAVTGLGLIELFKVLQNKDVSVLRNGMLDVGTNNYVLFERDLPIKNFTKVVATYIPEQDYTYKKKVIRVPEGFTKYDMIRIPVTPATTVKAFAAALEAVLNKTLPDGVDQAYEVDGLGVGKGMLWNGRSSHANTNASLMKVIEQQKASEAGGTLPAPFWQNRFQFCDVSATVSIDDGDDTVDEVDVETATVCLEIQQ

[3] = target: AMP-activated protein kinase, AMPK (Homo sapiens) (UniProt P54646+O43741+P54619+Q9UGJ0+Q9Y478+Q13131+Q9UGI9); assay: AMP-dependent Kinase enzyme assay. An in vitro enzyme assay that detects ADP turnover that is directly proportional to AMPK activity. This uses naive AMPK that is activated during the assay with MK-8722; format: functional; conditions: 30 µM
[4] = target: Sialic acid-binding Ig-like lectin 9 (Homo sapiens) (UniProt Q9Y336); assay: Hs-Siglec9 ALPHAscreen SOP 20170721; conditions: 10 µM
Sequence of Sialic acid-binding Ig-like lectin 9 (Homo sapiens) (Q9Y336 whole entry): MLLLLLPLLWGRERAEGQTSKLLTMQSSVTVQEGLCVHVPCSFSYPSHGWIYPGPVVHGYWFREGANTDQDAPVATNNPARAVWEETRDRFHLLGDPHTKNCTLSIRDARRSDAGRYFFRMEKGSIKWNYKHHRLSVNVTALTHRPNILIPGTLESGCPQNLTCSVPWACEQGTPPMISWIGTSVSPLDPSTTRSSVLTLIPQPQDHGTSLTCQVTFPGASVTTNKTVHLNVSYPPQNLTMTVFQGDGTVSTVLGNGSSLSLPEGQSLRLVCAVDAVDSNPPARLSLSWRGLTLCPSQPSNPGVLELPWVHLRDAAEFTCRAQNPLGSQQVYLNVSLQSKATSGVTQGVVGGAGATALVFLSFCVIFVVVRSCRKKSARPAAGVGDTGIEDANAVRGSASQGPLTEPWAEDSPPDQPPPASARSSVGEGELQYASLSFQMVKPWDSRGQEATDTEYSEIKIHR

[5] = tested on: Trypanosoma cruzi; assay: Trypanosoma cruzi phosphomannomutase and mannose-1-phosphate guanylyltransferase assay; format: functional; conditions: 10 µM
[6] = target: T2, Arginase-2, mitochondrial (Homo sapiens) (UniProt P78540); assay: in vitro enzyme assay to detect the production of urea directly proportional to the activity of Arginase II; format: functional; conditions: 33.3 µM; also: in the data most compounds retested in dose-response had high values
T2 sequence (whole entry): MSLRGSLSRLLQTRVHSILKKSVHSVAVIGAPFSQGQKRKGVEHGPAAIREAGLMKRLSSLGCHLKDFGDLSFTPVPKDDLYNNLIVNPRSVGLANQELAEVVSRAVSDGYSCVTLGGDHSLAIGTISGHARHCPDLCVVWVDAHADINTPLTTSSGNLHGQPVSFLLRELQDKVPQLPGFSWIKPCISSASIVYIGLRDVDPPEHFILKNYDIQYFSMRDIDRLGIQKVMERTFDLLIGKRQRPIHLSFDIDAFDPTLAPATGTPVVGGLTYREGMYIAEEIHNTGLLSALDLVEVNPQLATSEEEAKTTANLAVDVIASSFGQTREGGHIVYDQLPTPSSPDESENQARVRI

[7] = target: T3, Proteasome subunit beta (Trypanosoma cruzi) (UniProt O96673); assay: Trypanosoma cruzi proteasome chymotrypsin-like activity (TcProtChymo) assay.; also: in the data most compounds retested in dose-response had high values; format: functional; conditions: 9.37 µM
T3 sequence (whole entry): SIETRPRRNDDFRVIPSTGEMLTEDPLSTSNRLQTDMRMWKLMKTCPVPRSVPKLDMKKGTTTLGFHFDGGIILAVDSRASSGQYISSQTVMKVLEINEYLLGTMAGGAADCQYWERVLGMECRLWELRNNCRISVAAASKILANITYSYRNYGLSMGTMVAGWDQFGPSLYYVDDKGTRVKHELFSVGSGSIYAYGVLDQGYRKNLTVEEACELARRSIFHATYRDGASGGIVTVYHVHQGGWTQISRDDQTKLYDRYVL

[8] = species on record: Homo sapiens; assay: To identify inhibition of the IFN signalling (Jak-Stat) pathway via expression of an eGFP reporter gene under the control of an IFN-stimulated response element (ISRE) containing MxA promoter.; format: functional; conditions: 30 µM
[9] = target: T4, Tyrosyl-tRNA synthetase, putative (Trypanosoma cruzi (strain CL Brener)) (UniProt Q4DSP6); assay: Trypanosoma cruzi tyrosyl tRNA synthetase (TcYRS) _High Tyrosine SOP; format: functional; conditions: 30 µM; also: in the data most compounds retested in dose-response had high values
T4 sequence (whole entry): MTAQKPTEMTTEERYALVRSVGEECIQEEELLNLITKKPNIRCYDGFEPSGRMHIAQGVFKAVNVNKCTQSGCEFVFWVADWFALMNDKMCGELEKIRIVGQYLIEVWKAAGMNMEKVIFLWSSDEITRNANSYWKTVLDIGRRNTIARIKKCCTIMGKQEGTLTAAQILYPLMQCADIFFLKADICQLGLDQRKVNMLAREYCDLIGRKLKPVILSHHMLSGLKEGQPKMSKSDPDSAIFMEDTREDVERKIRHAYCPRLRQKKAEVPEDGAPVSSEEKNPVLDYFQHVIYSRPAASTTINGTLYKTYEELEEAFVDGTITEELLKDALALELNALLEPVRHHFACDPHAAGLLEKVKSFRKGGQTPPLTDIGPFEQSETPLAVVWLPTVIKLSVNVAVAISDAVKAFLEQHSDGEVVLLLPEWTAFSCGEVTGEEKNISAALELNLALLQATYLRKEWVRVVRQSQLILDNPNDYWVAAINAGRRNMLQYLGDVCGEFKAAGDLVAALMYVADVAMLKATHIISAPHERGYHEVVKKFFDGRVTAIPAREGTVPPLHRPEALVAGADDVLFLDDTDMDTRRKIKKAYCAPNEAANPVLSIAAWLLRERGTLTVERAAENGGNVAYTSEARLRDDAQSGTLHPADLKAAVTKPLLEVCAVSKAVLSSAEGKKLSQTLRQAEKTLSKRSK

[10] = target: T4, Tyrosyl-tRNA synthetase, putative (Trypanosoma cruzi (strain CL Brener)); assay: Trypanosoma cruzi tyrosyl tRNA synthetase (TcYRS) SOP; format: functional; conditions: 30 µM
[11] = target: Chromo domain-containing protein 1 (Saccharomyces cerevisiae (strain ATCC 204508 / S288c) (Baker's yeast)) (UniProt P32657); assay: ScCHD-1 Enzyme Inhibition Assay; format: functional; conditions: 30 µM; also: in the data most compounds retested in dose-response had high values
Sequence of Chromo domain-containing protein 1 (Saccharomyces cerevisiae (strain ATCC 204508 / S288c) (Baker's yeast)) (P32657 whole entry, the tested form may be a part): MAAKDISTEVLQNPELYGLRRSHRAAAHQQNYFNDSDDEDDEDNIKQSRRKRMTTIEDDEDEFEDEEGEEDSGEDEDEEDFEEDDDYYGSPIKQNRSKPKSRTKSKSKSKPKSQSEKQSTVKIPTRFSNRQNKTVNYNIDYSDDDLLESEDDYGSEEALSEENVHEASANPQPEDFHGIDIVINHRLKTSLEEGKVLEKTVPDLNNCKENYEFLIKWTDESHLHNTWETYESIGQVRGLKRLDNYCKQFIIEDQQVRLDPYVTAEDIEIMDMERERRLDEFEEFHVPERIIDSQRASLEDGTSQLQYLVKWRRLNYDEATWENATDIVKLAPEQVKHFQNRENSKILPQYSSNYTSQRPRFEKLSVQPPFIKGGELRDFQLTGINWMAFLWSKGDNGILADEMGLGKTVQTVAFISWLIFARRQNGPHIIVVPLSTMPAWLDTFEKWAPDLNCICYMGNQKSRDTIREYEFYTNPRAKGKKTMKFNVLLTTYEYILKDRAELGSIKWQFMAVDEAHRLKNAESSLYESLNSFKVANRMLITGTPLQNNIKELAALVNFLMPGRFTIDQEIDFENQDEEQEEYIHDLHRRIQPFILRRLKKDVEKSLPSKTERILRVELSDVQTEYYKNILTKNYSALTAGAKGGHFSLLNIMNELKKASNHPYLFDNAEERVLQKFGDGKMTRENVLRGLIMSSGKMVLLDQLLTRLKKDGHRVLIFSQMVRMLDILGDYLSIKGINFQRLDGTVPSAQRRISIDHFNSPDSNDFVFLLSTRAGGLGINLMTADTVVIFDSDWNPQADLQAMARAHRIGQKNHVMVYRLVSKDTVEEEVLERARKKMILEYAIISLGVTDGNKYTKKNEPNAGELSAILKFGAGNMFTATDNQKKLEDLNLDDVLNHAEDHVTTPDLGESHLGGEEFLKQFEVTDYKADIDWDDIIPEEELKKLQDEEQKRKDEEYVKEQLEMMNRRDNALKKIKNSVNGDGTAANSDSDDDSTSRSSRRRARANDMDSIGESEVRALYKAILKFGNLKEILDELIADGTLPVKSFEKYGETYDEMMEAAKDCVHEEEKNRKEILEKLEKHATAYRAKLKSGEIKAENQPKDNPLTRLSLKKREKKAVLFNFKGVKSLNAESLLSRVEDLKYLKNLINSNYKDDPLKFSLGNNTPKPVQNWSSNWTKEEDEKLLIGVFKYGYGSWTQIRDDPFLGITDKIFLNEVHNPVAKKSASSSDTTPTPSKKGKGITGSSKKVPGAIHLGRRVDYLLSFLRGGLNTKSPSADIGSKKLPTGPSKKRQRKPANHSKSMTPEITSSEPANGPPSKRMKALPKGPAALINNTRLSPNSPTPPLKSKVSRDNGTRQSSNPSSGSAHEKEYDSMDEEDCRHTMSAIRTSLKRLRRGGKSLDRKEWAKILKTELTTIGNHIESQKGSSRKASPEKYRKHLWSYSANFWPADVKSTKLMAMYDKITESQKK

Sequence of Protein translocase subunit SecA (Escherichia coli (strain K12)) (P10408 whole entry): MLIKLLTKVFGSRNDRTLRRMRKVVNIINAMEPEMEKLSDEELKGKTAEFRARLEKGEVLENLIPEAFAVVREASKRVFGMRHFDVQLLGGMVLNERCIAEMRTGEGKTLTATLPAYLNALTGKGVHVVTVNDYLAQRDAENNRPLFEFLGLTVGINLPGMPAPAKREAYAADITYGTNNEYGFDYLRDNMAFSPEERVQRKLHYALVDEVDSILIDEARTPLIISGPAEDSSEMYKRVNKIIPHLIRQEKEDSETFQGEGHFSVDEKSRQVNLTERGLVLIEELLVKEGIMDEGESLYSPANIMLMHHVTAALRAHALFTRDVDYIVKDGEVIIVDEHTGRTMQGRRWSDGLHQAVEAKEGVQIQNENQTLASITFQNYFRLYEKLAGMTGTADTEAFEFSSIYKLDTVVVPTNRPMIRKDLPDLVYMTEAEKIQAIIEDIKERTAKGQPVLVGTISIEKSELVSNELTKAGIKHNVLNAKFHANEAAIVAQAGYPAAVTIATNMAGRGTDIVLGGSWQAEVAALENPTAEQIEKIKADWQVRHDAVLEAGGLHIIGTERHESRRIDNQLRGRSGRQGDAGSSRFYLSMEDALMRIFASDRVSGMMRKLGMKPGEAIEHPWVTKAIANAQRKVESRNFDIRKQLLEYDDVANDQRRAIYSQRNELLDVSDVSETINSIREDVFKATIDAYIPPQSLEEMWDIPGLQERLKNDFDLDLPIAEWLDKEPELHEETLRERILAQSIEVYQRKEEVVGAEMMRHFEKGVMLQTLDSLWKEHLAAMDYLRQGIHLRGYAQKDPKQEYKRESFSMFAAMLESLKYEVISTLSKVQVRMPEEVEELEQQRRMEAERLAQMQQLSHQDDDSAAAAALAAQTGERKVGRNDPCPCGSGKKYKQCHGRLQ

| SMILES | Percent Effect [1] [%] | Percent Effect [2] [%] | Percent Effect [3] [%] | Percent Effect [4] [%] | Percent Effect [5] [%] | Percent Effect [6] [%] | Percent Effect [7] [%] | Percent Effect [8] [%] | Percent Effect [9] [%] | Percent Effect [10] [%] | Percent Effect [11] [%] |
| --- | --- | --- | --- | --- | --- | --- | --- | --- | --- | --- | --- |
| Cc1ccsc1CNC(=O)Cc1c(C)nc2c(c1C)c(=O)[nH]n2C | -4.14 | 10.4 | 5.94 | 8.57 | -2.06 | 2.32 | 5.25 | 21.2 | 2.86 | 11.8 | -20.4 |
| O=C(O)c1coc(COc2cccc(F)c2)n1 | -5.01 | 16.2 | -4.57 | 33.9 | 5.77 | 19.6 | 18.4 | -3.93 | 5.38 | 16.1 | -12.4 |
| O=C(COc1cccc(Br)c1)N1CCN(c2nccs2)CC1 | -4.01 | 18.7 | 3.31 | 10.4 | 4.58 | 47.4 | 19.4 | 26.2 | 3.83 | 16.1 | 84.6 |
| CN(CC(=O)N(C)C1CCCCC1)C1CCc2ccccc21 (configuration not stated) | -3.95 | 7.89 | 6.4 | -4.14 | -7.14 | 3.45 | 7.35 | 15.2 | 2.45 | 9.76 | -6.2 |
| COCCN1C[C@@H](C)[C@@]2(COCCN(C(=O)Cc3ccccc3)C2)C1 | -2.42 | 10.7 | 4.69 | 6.89 | 1.54 | -54.7 | 5.13 | -15.6 | 5.21 | 12.5 | -7.47 |
| CC(C)Nc1ncnc2c1CCN(C(=O)c1ccncc1F)CC2 | -4.14 | 8.11 | 0.552 | -7.16 | -6.35 | -2.87 | 17.2 | 4.19 | 3.24 | 10.3 | -3.13 |
| CCNC(c1cccnc1)c1ccc(F)c(F)c1 (configuration not stated) | -1.6 | -1.27 | 6.62 | 2.25 | -0.923 | 4.09 | 5.66 | 5.14 | 1.04 | -5.06 | -14.2 |
| CN(C)S(=O)(=O)N1CCN(c2nccc(C(F)(F)F)n2)CC1 | -2.09 | 5.48 | 8.09 | 4.91 | 7.64 | 0.909 | 10.5 | 9.93 | 5.38 | 12.5 | -3.75 |
| CC(NC(=O)NCc1ccc(Cl)cc1)c1ccccn1 (configuration not stated) | -1.55 | 1.27 | 3.12 | 3.62 | 5.23 | -6.24 | 12 | 12.2 | 2.08 | 0 | -24.6 |
| CCNC(=O)Nc1ccc2c(ccn2CC(=O)N(CC)CC)c1 | -2.78 | 18.4 | -2.69 | 1.44 | -0.188 | -4.6 | 12.5 | 19.9 | 9.31 | 17.1 | -6.24 |
| Cn1cc(CN2CCCC3(CCN(c4nncs4)C3)C2)cn1 (configuration not stated) | -9.67 | 2.7 | 2.26 | -4.09 | -2.83 | -1.24 | 1.97 | -4.18 | 1.07 | 6.17 | -0.679 |
| COC(=O)c1cccn1C1CCN(C(=O)c2cn[nH]c2C)CC1 | -3.48 | 10.4 | 0.41 | 9.63 | 4.31 | 0.356 | 8.11 | 21 | 6.8 | 19.5 | -9.12 |
| CC(C)OCCN1CCC(N2CCN(C)C2=O)CC1 | -8.32 | 10.4 | -1.47 | 4.31 | 8.24 | -6.05 | -1.18 | 6.82 | 4.85 | 14.6 | -9.74 |
| Cc1ccc(C(=O)N2CCN(C(=O)Nc3ccccn3)CC2)o1 | -7.04 | -2.6 | 9.04 | -0.542 | -5.58 | 2.32 | 9.13 | 11 | 0 | -4.71 | -16.4 |
| O=C(NCCCn1cncn1)NCC(c1ccccc1)N1CCCC1 (configuration not stated) | -4.8 | 2.6 | -5.77 | -8.15 | 5.58 | -2.32 | 14.6 | 6.64 | 3.81 | 2.35 | -23.6 |
| CN(CCOc1cccc(CNC(=O)C2CC2)c1)C1CCOCC1 | -3.16 | 0 | 2.77 | -1.13 | 4.44 | 3.33 | -3.45 | -3.27 | -0.529 | 2.44 | 0.329 |
| CN(Cc1cccs1)C(=O)CS(=O)(=O)Cc1ccc(Cl)c(Cl)c1 | -3.83 | 2.6 | 4.47 | -21.6 | 5.39 | -2.74 | 16.7 | 6.68 | -11.4 | -2.35 | -21.7 |
| CC(C(=O)N1CCC(Nc2cccnn2)CC1)n1ccnc1 (configuration not stated) | -2.11 | 5.41 | -6.39 | 14.9 | 4.43 | -3.21 | 3.42 | 11.9 | 3.45 | 6.17 | -6.18 |
| CC(C)C1CN(c2ncccn2)CCC(=O)N1Cc1ccc(F)cc1 (configuration not stated) | -4.22 | 6.94 | -1.8 | -3.12 | -0.291 | 4.86 | 7.54 | 8.83 | 7.37 | 12.8 | -3.01 |
| O=C1CCCN1Cc1ncn2c1CN(C(=O)c1cccc(F)c1)CCC2 | -0.833 | 16.2 | -2.98 | 12 | 3.42 | 20.6 | 13.3 | 17.8 | 8.6 | 16.1 | -12.8 |
| CC1(C(=O)N2CCOCC2)CN(Cc2ccccn2)CCO1 (configuration not stated) | -7.59 | 1.35 | -5.87 | -5.46 | -4.35 | -5.8 | 9.52 | 24.2 | 1.07 | -3.9 | 6.62 |
| CCC1c2cccn2CCN1C(=O)c1ccc2nonc2c1 (configuration not stated) | -6.68 | -1.39 | -3.32 | -10.2 | -3.79 | 0 | 11.6 | -4.01 | 3.16 | -2.56 | 2.02 |
